Screening results deposited in PubChem BioAssay by National Center for Advancing Translational Sciences (NCATS).
This is a sample that favours compounds with a hit; in the whole collection about 14% have one here.
AID923 – qHTS Assay for Allosteric/Competitive Inhibitors of Caspase-1: Spectroscopic Profiling in AFC Spectral Region; compound fluorescence, AFC spectral region (405/520 nm); Potency, µM (doses to about 57.5 µM), inactives show at the highest dose fluorescence increase, hits mostly activators; actives 1.1% (n = 75,000); AID 923, 2007; also: potency is read from the fitted curve at half-maximal effect; 0% is about no effect
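Compound autofluorescence profiled at 405 nm ex/520 nm em during kinetic caspase 1 run (50 nM enzyme, 5 uM Ac-WEHD-AFC, HEPES pH 7.5, 10 mM DTT). Titration up to 57 uM; baseline from regression intercept, normalized to AFC standard curve.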
HSD17B inhib – inhibitors of human HSD17B10 dehydrogenase; recombinant HSD17B10, NADH fluorescence kinetic; Potency, µM (series often up to 57.1 µM), for the others: at the highest dose activity change, negative = inhibition, actives largely listed as inhibitors; actives 7.6% (n = 75,000);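 also: the protocol describes HADH2 (HSD17B10) and not the HSD17B4 of the title; potency is read from the fitted curve at half-maximal effect; % is scaled to controls: 0 for no effect and ±100 for the full control effect; nearly all actives have a fitted effect of over 70% in size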
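Enzyme plus compound, 15 min room temperature; substrate mix added (NAD+ 1 mM, beta-hydroxybutyryl-CoA 90 uM final); plates read kinetically for NADH fluorescence. HADH2 was His-tagged, E. coli-derived, 20 nM.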
A350 autofl – A350 region autofluorescence | Compound autofluorescence, 340/450 nm, Alexa 350 dye-equivalents; active compounds read high | AID 590 | max dye-equivalent concentration, M | actives 11% (n = 59,000); in the data active = max dye-equivalent concentration above about 10 nM; inconclusive = mostly about 1.1 nM to 9.6 nM
4-MU autofl – compounds fluorescent in 4-MU spectral region. compound autofluorescence, 340/450 nm, 4-MU equivalents; active compounds read high. max dye-equivalent concentration, M. AID 589. actives 11% (n = 59,000); in the data active = max dye-equivalent concentration above about 10 nM; inconclusive = mostly about 1.1 nM to 9.6 nM
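Intrinsic fluorescence at 340/450 nm (ex/em) was read after 15 min at room temperature in pH 8.0, 100 mM Tris. Each compound concentration expressed as 4-MU-equivalent concentration from a six-point 4-MU standard series on each plate.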
CRE Fsk mod – CRE-bla signaling modulation under forskolin stimulation; CHO CRE-bla reporter (cAMP response element driving beta-lactamase), forskolin EC10, beta-lactamase ratio; Potency, µM (highest dose often 38.2 µM), inactives show at the highest dose activity change, negative = inhibition, actives largely listed as activators; actives 2.5% (n = 71,000); AID 662; active = well fitted activation curve with a large enough effect in the signal ratio, with a control signal flat, not every such curve was filed as active; inconclusive = small, poorly fitted or top-dose-only effect, or effect the other way, or a change in a side signal; the % refers to the signal ratio; also: potency is read from the fitted curve at half-maximal effect; % of control where 0% means no effect
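AC50 values, positive or negative, reflect shifts in EC10 NKH 477-induced CRE-bla reporter activity in CHO cells. Incubation lasted 3 h at 37 °C before CCF4 substrate (2 h, room temperature) and ratiometric 460/530 nm reading.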
HADH2 inhib – HADH2 (human) dehydrogenase inhibition; Q99714; Potency, µM (top dose mostly 57.1 µM), for inactives: at the highest dose activity change, negative = inhibition, usual class: inhibitors; recombinant HADH2, NADH fluorescence, beta-hydroxybutyryl-CoA; actives 3.4% (n = 73,000); AID 886; also: potency is read from the fitted curve at half-maximal effect; % is scaled to controls: 0 for no effect and ±100 for the full control effect; nearly all actives have a fitted effect of over 60% in size
Target sequence (Q99714 whole entry, looked up, one chain of several): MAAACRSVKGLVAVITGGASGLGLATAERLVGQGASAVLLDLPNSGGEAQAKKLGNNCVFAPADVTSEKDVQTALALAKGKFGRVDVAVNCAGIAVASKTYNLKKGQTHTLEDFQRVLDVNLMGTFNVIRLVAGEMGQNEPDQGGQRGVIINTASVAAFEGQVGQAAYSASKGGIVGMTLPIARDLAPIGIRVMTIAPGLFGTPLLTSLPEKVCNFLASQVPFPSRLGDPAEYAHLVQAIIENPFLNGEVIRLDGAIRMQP
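Buffer 100 mM Tris-HCl pH 9.0/0.01% Tween-20; HADH2 20 nM; NAD+ 1 mM; beta-hydroxybutyryl-CoA 90 uM (all final). 15 min cpd preincubation, RT.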
The depositor's hits bear a star; [ ] = remark or other dose. Unless noted, calls follow the shape of the dose curve; as a rule, active = well fitted curve in the direction sought with a large enough effect; inconclusive = small, poorly fitted or top-dose-only effect, or another doubt; inactive = no such curve, though single readings can be large; an effect the other way counts as inactive or inconclusive.

For COc1ccc(OC)c(NC(=O)CSc2nnnn2-c2ccccc2F)c1 the results were AID923 -0.3%, HSD17B inhib 3.4%, A350 autofl inactive, 4-MU autofl inactive, CRE Fsk mod 14.1% and HADH2 inhib 3.1%.
`CCN(CC)C(=O)CSc1nc2ccccc2c(=O)n1CCC(=O)NCc1ccc(F)cc1` gave AID923 -1.4%, HSD17B inhib -5.2%, A350 autofl inactive, 4-MU autofl inactive, CRE Fsk mod 8.7% and HADH2 inhib 9.3%.
CCCN1c2cccc3cccc(c23)S1(=O)=O was read as AID923 6.1%, HSD17B inhib 25.1µM*, A350 autofl 1.43e-07M*, 4-MU autofl 1.1e-07M*, CRE Fsk mod -14.2% and HADH2 inhib -16.4%.
Screening COC(=O)[C@@]1(Cc2ccccc2)[C@H]2c3cc(C(=O)N4CCCC4)n(Cc4ccc(C(F)(F)F)nc4)c3C[C@H]2CN1C(=O)c1ccccc1 returned AID923 0.1%, HSD17B inhib 2.7%, CRE Fsk mod inconclusive and HADH2 inhib -3.3%.
Fc1cccc2sc(Nc3nnc(-c4ccco4)o3)nc12 was read as AID923 -1.7%, HSD17B inhib 25.1µM*, A350 autofl 3.86e-08M*, 4-MU autofl 1.35e-08M*, CRE Fsk mod 9.4% and HADH2 inhib inconclusive.
`COc1ccc(NC(=O)Cn2nc(C(F)(F)F)c3c2CCCC3)c(OC)c1` gave AID923 -1.4%, HSD17B inhib 2.1%, A350 autofl 1.28e-08M*, 4-MU autofl inconclusive, CRE Fsk mod 3.8% and HADH2 inhib -0.1%.
Screening O=C(Oc1ccc2ccc(=O)oc2c1)N1CCOCC1 returned AID923 4.5%, HSD17B inhib inconclusive, CRE Fsk mod 8.5% and HADH2 inhib 3.7%.
For O=C(CN1C(=O)C2CC=CCC2C1=O)OCCN1C(=O)c2ccccc2C1=O (stereo not drawn) the results were AID923 -1.4%, HSD17B inhib 5.4%, A350 autofl inactive, 4-MU autofl inactive, CRE Fsk mod -22.9% and HADH2 inhib 8.7%.
Screening CC1(C)C(=O)C(c2ccccc2)=C2CN3C(=O)N(CCc4ccccc4)C(=O)C3(Cc3ccc(C(F)(F)F)cc3)C=C21 (stereo not drawn) returned AID923 1.7%, HSD17B inhib -7.5%, CRE Fsk mod -12.1% and HADH2 inhib -9.9%.
COc1ccc(CNC(=O)Cn2nc(C(F)(F)F)c3c2CCC3)cc1 was read as AID923 1.9%, HSD17B inhib 0.0%, A350 autofl inconclusive, 4-MU autofl inconclusive, CRE Fsk mod -1.0% and HADH2 inhib 14.4%.
N#Cc1cc2c([nH]c1=S)CCCCCC2 was read as AID923 0.4%, HSD17B inhib inconclusive and HADH2 inhib 3.16µM*.
COc1cc(NC(=O)CN2c3cccc4cccc(c34)S2(=O)=O)cc(OC)c1OC was read as AID923 -2.5%, HSD17B inhib inconclusive, A350 autofl 1e-07M*, 4-MU autofl 8.29e-08M*, CRE Fsk mod inconclusive and HADH2 inhib 78.3%.
Screening CO[C@H]1COC(=O)CCC[C@H](C)[C@@H](OC)COC(=O)C/C=C\[C@@H]1C returned AID923 3.4%[11.5 µM], HSD17B inhib -1.2%[11.4 µM] and HADH2 inhib 1.9%[11.4 µM].
`O=C(Nc1cccc2ccccc12)N1CCN(c2ccccc2)CC1` gave AID923 0.1%, HSD17B inhib 12.6µM*, A350 autofl 1.26e-08M*, 4-MU autofl inconclusive, CRE Fsk mod -11.9% and HADH2 inhib inconclusive.
Screening CC(C)(C[C@@]1(C)NC(=O)NC1=O)OCc1ccccc1 returned AID923 2.0%[11.5 µM], HSD17B inhib 1.4%[11.4 µM], A350 autofl inactive, 4-MU autofl inactive, CRE Fsk mod 6.6%[7.6 µM] and HADH2 inhib 4.9%[11.4 µM].
`O=C(c1ccccc1)c1nc[nH]c1C(=O)Nc1ccccn1` gave AID923 -1.7%, HSD17B inhib -0.6%, A350 autofl inactive, 4-MU autofl inactive, CRE Fsk mod 10µM* and HADH2 inhib -0.5%.
